We go through 39 molecules from PubChem BioAssay (NCATS).

Records with an inconclusive call do not appear. A number with no mark means an inactive call. Active and inactive are the calls of the source. Calls follow the shape of the dose curve; as a rule, active = well fitted inhibition curve with a large enough effect; inconclusive = small, poorly fitted or top-dose-only effect; inactive = flat fitted curve, though single readings scatter.
% is scaled to controls: 0 for no effect and ±100 for the full control effect; potency is read from the fitted curve at half-maximal effect.

This test can be described thus: P-glycoprotein substrates identified in KB-8-5-11 adenocarcinoma cell line, qHTS therapeutic library screen (AID 1346987). Also: nearly all actives have a fitted effect of over 65% in size. The following applies: KB-8-5-11 (P-gp overexpressing) viability, CellTiter-Glo, 72 h; series mostly up to 44.5 µM; activity change, negative = cytotoxicity: at the top concentration. In short, it runs like this:
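In this qHTS, P-gp-rich KB-8-5-11 cells received library compounds across a concentration range. Viability was quantified by luminescence after 72 h at 37 degree C.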
`CC(=O)OCC(=O)[C@@]1(O)CC[C@H]2[C@@H]3CCC4=CC(=O)CC[C@]4(C)C3=CC[C@@]21C`: the “activity change, negative = cytotoxicity” value was -11.2%.

For the molecule `C[N@+]12CCCC[C@@H]1CCC(=C(c1cccs1)c1cccs1)C2`, the “activity change, negative = cytotoxicity” value was -5.92%.

With `CO[C@@H]1[C@H](OC(=O)/C=C/C=C/C=C/C=C/C(=O)O)CC[C@]2(CO2)[C@H]1[C@@]1(C)O[C@@H]1CC=C(C)C`, the “activity change, negative = cytotoxicity” value is -19.2%.

Consider `COc1ccc(/C=C/C(=O)O)cc1`, for which the “activity change, negative = cytotoxicity” value was -4.91%. For `O=P(O)(O)O`, the “activity change, negative = cytotoxicity” value was 16.9%. Consider `CCCCCCCCCCCC(=O)OC[C@@H](O)C1OC[C@H](O)[C@H]1O` (some centres undefined), for which the “activity change, negative = cytotoxicity” value was -4.78%. As for `C=C1CC[C@H](O)C/C1=C\C=C1/CCC[C@]2(C)[C@@H]([C@H](C)CCCC(C)C)CC[C@@H]12`, the “activity change, negative = cytotoxicity” value was -23.9%. Regarding `C=N[C@@H](C(=O)N[C@@H]1C(=O)N2[C@@H]1SC(C)(C)[C@@H]2C(=O)O)c1ccccc1`, the “activity change, negative = cytotoxicity” value was 21.1%.

Take `CC(C)[C@@H](C)/C=C/[C@@H](C)[C@H]1CC[C@H]2/C(=C/C=C3\C[C@@H](O)CC[C@@H]3C)CCC[C@]12C`: the “activity change, negative = cytotoxicity” value was -25.2%. Regarding `CC(C)(C)CC(C)(C)c1ccc(OCCO)cc1`, the Potency was 13 µM (active). With `CCCCCCCCCCCCCCCCCC(=O)OC[C@@H](O)[C@H]1OC[C@H](O)[C@H]1O`, the “activity change, negative = cytotoxicity” value is 0.511%. Regarding `O=C1c2c(O)cccc2[C@H]([C@@H]2O[C@H](CO)[C@@H](O)[C@H](O)[C@H]2O)c2cc(CO)cc(O)c21`, the “activity change, negative = cytotoxicity” value is -21.8%. For `Cc1cccc(C)c1NC(=O)C1CCCCN1C` (centres undefined), the “activity change, negative = cytotoxicity” value was -18.6%. Consider `C=CC(C)(O)CC/C=C(\C)CCC=C(C)C` (centres undefined), for which the “activity change, negative = cytotoxicity” value was 11.2%. Regarding `Oc1cccc(O)c1O`, the “activity change, negative = cytotoxicity” value is -24.7%. Consider `COc1ccc(C[C@H](C)NC[C@@H](O)c2ccc(O)c(NC=O)c2)cc1`, for which the Potency entry was “inactive”. As for `CC(O)CN(C)C` (centres undefined), the “activity change, negative = cytotoxicity” value is 3.49%. The same measure, in the same setting: for `OC1OC[C@@H](O)[C@H](O)[C@@H]1O` (some centres undefined) the value was 13.5%; for `CO[C@@]1(NC(=O)C2SC(=C(C(N)=O)C(=O)O)S2)C(=O)N2C(C(=O)O)=C(CSc3nnnn3C)CS[C@@H]21` (some centres undefined), 7.42% [at 17.3 µM]; for `CCCCC(CC)COS(=O)(=O)O` (centres undefined), -6.85%.

Consider `O.O.O.O.O.O.O.O=S(=O)([O-])[O-].[Co+2]`, for which the “activity change, negative = cytotoxicity” value is -9.7%.

In the case of `COc1cc(C)c(/C=C/C(C)=C/C=C/C(C)=C/C(=O)O)c(C)c1C`, the “activity change, negative = cytotoxicity” value was -31.4%.

Turning to `C[C@H](CCC(=O)O)[C@H]1CC[C@H]2[C@@H]3CC[C@@H]4C[C@H](O)CC[C@]4(C)[C@H]3C[C@H](O)[C@]12C`, the “activity change, negative = cytotoxicity” value was -24.1%. As for `CC(=NCc1ccccc1)c1ccccc1O`, the “activity change, negative = cytotoxicity” value was 9.41%. Turning to `CCCCCCCCCCCCCC(=O)OCC(COP(=O)([O-])OCC[N+](C)(C)C)OC(=O)CCCCCCCCCCCCC` (centres undefined), the “activity change, negative = cytotoxicity” value was -6.08%. Consider `CC(C)[C@@H](N)C(=O)O`, for which the “activity change, negative = cytotoxicity” value was 0.394%. On to `[O]=[Bi][O]C(=O)[O][Bi]=[O]`, for which the “activity change, negative = cytotoxicity” value is -7.27%.

As to `NCCN`, the “activity change, negative = cytotoxicity” value is -4.78%. `CC(C)Cc1ccc([C@@H](C)C(=O)NS(C)(=O)=O)cc1`: the “activity change, negative = cytotoxicity” value is 2.04%.

For `CNC(C)CCC=C(C)C` (centres undefined), the “activity change, negative = cytotoxicity” value was -18.2%. As for `Nc1nc2c(c(=O)[nH]1)N(C=O)C(CNc1ccc(C(=O)N[C@@H](CCC(=O)O)C(=O)O)cc1)CN2` (some centres undefined), the “activity change, negative = cytotoxicity” value was 0.0399% [at 17.3 µM]. The same measure, in the same setting: for `O=C(CO)[C@@H](O)[C@H](O)[C@@H](O)C(=O)O` the value was 5.69%; for `CC1CC(O)CC(C)(C)C1` (centres undefined), -11.1%. For `CO`, the “activity change, negative = cytotoxicity” value was 3.22%. Turning to `O=P(O)(O)OC[C@H]1O[C@](O)(COP(=O)(O)O)[C@@H](O)[C@@H]1O`, the “activity change, negative = cytotoxicity” value was -5.56%.

For the molecule `NC(=O)[C@@H]1C[C@]2(NC(=O)NC2=O)c2cc(F)ccc2O1`, the “activity change, negative = cytotoxicity” value is -9.68%. Turning to `O=[n+]1ccn([O-])c2ccccc21`, the “activity change, negative = cytotoxicity” value is 5.61%. The same measure, in the same setting: as for `CC1CCCC(C)N1NC(=O)c1ccc(Cl)c(S(N)(=O)=O)c1` (centres undefined), the figure is 6.8% [at 17.3 µM]; as for `CC(CCc1ccc(O)cc1)NCC(O)c1ccc(O)cc1` (centres undefined), 22.2%.
